Compounds with a hit are over-represented: about 3.7% of the library has one in this group of screens.
TMEM16A inh: mouse TMEM16A channel inhibition, primary screen; Q8BHY3; HEK293 TMEM16A/YFP iodide influx fluorescence, ionomycin; normalized B-score (activity score, 25-100; higher = stronger inhibition) at 10 µM; 310,000 tested, 1.2% active;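 active = ratio plate-corrected score three or more library SD toward inhibition, starting fluorescence score within five deviations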;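 note: score derived from kinetic fluorescence span divided by baseline fluorescence per well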
Target sequence (Q8BHY3 whole entry, looked up): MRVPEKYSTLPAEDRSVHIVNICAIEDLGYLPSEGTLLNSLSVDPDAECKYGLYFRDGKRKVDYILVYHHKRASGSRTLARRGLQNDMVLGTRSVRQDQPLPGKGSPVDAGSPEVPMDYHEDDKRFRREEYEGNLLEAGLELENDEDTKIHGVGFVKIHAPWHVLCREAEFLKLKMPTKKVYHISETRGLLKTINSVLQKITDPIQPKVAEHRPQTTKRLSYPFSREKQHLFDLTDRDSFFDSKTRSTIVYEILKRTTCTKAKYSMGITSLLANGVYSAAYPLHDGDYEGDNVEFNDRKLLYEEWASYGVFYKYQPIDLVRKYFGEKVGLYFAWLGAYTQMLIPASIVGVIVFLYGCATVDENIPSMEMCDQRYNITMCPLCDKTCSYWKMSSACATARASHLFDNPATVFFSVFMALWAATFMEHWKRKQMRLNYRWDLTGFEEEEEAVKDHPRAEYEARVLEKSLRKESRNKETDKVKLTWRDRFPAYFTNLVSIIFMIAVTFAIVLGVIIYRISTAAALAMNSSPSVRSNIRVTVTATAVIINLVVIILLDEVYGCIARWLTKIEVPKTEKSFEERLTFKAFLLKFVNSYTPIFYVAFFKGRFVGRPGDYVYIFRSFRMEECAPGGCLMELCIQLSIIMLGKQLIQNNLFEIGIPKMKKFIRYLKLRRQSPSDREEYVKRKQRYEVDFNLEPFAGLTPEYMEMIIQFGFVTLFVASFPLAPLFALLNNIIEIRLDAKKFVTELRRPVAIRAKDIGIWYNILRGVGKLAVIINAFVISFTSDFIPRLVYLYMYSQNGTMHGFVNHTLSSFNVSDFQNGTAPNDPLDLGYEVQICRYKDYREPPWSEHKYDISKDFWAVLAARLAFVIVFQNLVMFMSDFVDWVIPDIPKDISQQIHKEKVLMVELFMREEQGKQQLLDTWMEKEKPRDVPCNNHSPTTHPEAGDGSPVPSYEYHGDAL
CHT PAM: allosteric activators of human choline transporter CHT. B-score at 10 µM. AID 488977. CHT-expressing cells, membrane potential dye, choline EC20; active compounds read high; LV-AA mutant CHT in HEK293 cells. 310,000 tested, 0.49% active. Q9GZV3;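 active = initial fluorescence not abnormally high and integrated response B-score, plate-corrected, over 3 SD above library mean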
CHT inh: human CHT choline transport inhibition | Q9GZV3 | CHT-expressing cells, membrane potential dye, choline response; active compounds read low | B-score at 10 µM | 310,000 tested, 0.86% active;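 active = B-score over 3 SD under the library average, and starting fluorescence ratio not unusually high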;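 note: choline stimulus applied at its EC90 after an EC20 pre-addition; B-score computed on integrated fluorescence ratio after choline addition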
GPR7 antag: human neuropeptides B/W receptor 1 antagonism; GPR7-expressing cells, fluorescence antagonist assay; inhibition, % at 4.4 µM; 290,000 tested, 1.1% active; AID 1861; in the data active = inhibition above about 16%, passing the limit was not always enough;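 note: cells stimulated with the agonist NPW; 0% = agonist with vehicle and 100% = vehicle without agonist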
Kir21 block: blocks the mouse Kir2.1 inward-rectifier potassium channel; P35561; HEK293-Kir2.1, FluxOR thallium flux fluorescence; active compounds read low; B-score at 10 µM; 310,000 tested, 0.85% active; AID 1672;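 active = fluorescence ratio B-score at or below minus 3 SD of library scores, with starting-brightness B-score within 2 SD, cut at about -4.2 in these data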;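 note: channel flux triggered by added potassium and thallium sulfate stimulus; B-score of peak minus minimum fluorescence over baseline after thallium stimulus; more negative B-score means stronger Kir2.1 block with less thallium influx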
ANO1 activ: mouse TMEM16A channel activation, primary screen. AID 623877. 340,000 tested, 0.3% active. B-score at 10 µM. HEK293 TMEM16A/YFP-H148Q/I152L, iodide quench fluorescence; active compounds read low. Q8BHY3;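 active = fluorescence-ratio B-score plate-corrected deviation score at least 3 library SD below zero, with starting fluorescence score within 5 deviations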;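 note: channel opened by trigger with iodide after compound preincubation; score built on the fluorescence ratio of max minus min over baseline; more negative score means more quench and so TMEM16A activation or potentiation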
The depositor's hits bear a star; i = inactive; . = no result given; ! = not confirmed by another sample.

SMILES	TMEM16A inh	CHT PAM	CHT inh	GPR7 antag	Kir21 block	ANO1 activ
Cc1cc(C)c(OCCNCc2ccccc2)c(C)c1	i	i	i	-6	-5*	i
COc1cc(C(=O)NCC(=O)N2CCN(S(=O)(=O)c3ccccc3C(F)(F)F)CC2)cc(OC)c1OC	.	.	.	.	.	i
CCCCn1nc2cc(C(=O)NCc3cc(C(F)(F)F)cc(C(F)(F)F)c3)ccc2c1OCC	i	i	i	5	0.78	i
CC(C)(C)c1cc(C(=O)Nc2cccnc2)cc(C(=O)Nc2cccnc2)c1	i	i	i	-2	-1.5	i
CN(Cc1ccc(Cl)s1)C(=O)CCl	i	i	i	3	1.3	i
O=C(CCS(=O)(=O)c1ccccc1)Nc1nc(-c2cccs2)cs1	i	i	i	1	-0.77	-7.9*
Cc1c(C)c2ccc(OCC(=O)N3CC[C@@]4(O)CCCC[C@H]4C3)cc2oc1=O	i	i	i	-4	-0.21	-5.6*
Nc1c2c(nc3ccccc13)CCCC2	i	7.6*!	i	-12	0.11	i
Cc1cc(=O)c2cc3nc(-c4cccnc4)oc3c(Br)c2o1	i	i	i	-4	-0.17	.
C/C(N)=C(/C#N)C(=O)CSc1nnnn1-c1ccc(C)cc1	i	i	i	15*	-0.05	i
N#Cc1ccccc1NC(=O)COC(=O)/C=C/c1ccc(S(=O)(=O)N2CCOCC2)cc1	.	.	.	.	.	i
COc1ccc(S(=O)(=O)N2CCOC2CNC(=O)C(=O)NCCCn2ccnc2)cc1OC (stereo not drawn)	i	i	i	-8	-0.01	-15*
Cc1cc(Nc2ccccc2)nn1C(=O)c1ccccc1	25*	i	i	-22	0.11	i
Cn1c(COc2ccccc2O)[n+](C)c2ccccc21	i	i	i	0	0.35	i
O=C(C(Sc1ccccc1)c1ccc(Br)cc1)N1CCOCC1 (stereo not drawn)	i	i	i	7	-5.8*	i
Cc1ccc(S(=O)(=O)N2CCC(=O)N(C(COCc3ccccc3)Cc3ccccc3)CC2)cc1 (stereo not drawn)	i	i	i	-7	-0.69	i
C=CCn1c(SCc2ccccc2C#N)nnc1-c1cc(Br)ccc1O	i	i	i	1	-8.3*	i
O=C(/C=C/Nc1ccc(Oc2ccccc2)cc1)c1ccco1	i	i	i	-31	0.13	i
CC1(C)CC[C@]2(C(=O)O)CC[C@]3(C)C(=CC[C@@H]4[C@@]5(C)CC[C@H](O[C@@H]6O[C@H](C(=O)O)[C@@H](O)[C@H](O[C@@H]7OC[C@H](O)[C@H](O)[C@H]7O)[C@H]6O)C(C)(C)[C@@H]5CC[C@]43C)[C@@H]2C1	.	.	.	.	.	-17*
O=C(OCC(=O)N(CCc1ccccc1)Cc1ccccc1)c1cccc(S(=O)(=O)N2CCOCC2)c1	.	.	.	.	.	i
CSc1nc(N)nc(SCC(=O)Nc2ccc(Cl)cc2)c1C#N	i	i	i	-6	0.52	i
CCOc1ccc(NS(=O)(=O)c2ccc(C(=O)N3CCCC(C)C3)cc2)cc1 (stereo not drawn)	100*	i	i	.	0.76	i
COC(=O)c1sc(-c2ccc(C(C)(C)C)cc2)cc1NC(=O)c1ccccc1C(=O)O	100*	i	i	-24	0.02	i
CC(C)NS(=O)(=O)c1ccc(NC(=O)C(C)OC(=O)CCC2CCCC2)cc1 (stereo not drawn)	.	.	.	.	.	i
COC(=O)CCCC1=CC2=C(c3ccccc3)C(=O)C(C)(OC(=O)C3CCCC3)C(=O)C2=CN1c1ccccc1 (stereo not drawn)	i	i	i	.	-0.52	i
SMILES	TMEM16A inh	CHT PAM	CHT inh	GPR7 antag	Kir21 block	ANO1 activ
Cc1nc(N)nc(N)c1-c1ccc(Cl)c(Cl)c1	.	.	.	.	.	i
COc1ccc(CCNC(=O)/C(C#N)=C/c2cccc(OCc3ccccc3)c2)cc1OC	i	i	i	-5	-4.4*	i
CC(C)(C)c1ccc(C(=O)NCCC(=O)N2CCN(c3ncccn3)CC2)cc1	100*	i	i	-14	0.68	i
CCc1ccc2c(CN3CCN(Cc4ccccc4)CC3)cc(=O)oc2c1	i	i	i	-17	-5.2*	i
CC(CCc1ccccc1)NCc1cccc2ccccc12 (stereo not drawn)	i	i	i	-3	-9.7*	i
CCCCNCCOCCOc1ccc(Cl)cc1Br	i	i	i	15	-6.1*	i
C/C(=N\NC(=S)NCc1ccccc1)c1ccc2c(c1)OCCO2	25*	i	i	-13	-0.65	i
CCCN(CCC)CCCNC(=O)CC(C(=O)N1CCc2ccccc21)n1ccnc1 (stereo not drawn)	25*	i	i	-8	0.09	i
O=C(CN1c2cccc3cccc(c23)S1(=O)=O)Nc1ccccc1F	i	i	i	-14	0.98	-7.8*
Cc1ccc2c(c1)CCCN2CC(=O)N(C)c1c(N)n(Cc2ccccc2)c(=O)[nH]c1=O	.	.	.	.	.	i
COc1ccccc1N=c1oc2c(OC)cccc2cc1C(=O)NCc1ccco1	25*	i	i	0	0.86	i
Cc1sc2ncn(CCn3cnc4sc(C)c(C)c4c3=O)c(=O)c2c1C	i	i	i	4	-0.15	i
O=C(Nc1ncc([N+](=O)[O-])s1)c1ccc2c(c1)OCO2	100*	i	i	-14	0.54	i
COC(=O)CCCCCCCCC(O)C[N+]1(C)CCOCC1 (stereo not drawn)	i	i	i	-6	-2.1	i
CN(c1nc(-c2ccc(Br)cc2)cs1)C1CCS(=O)(=O)C1 (stereo not drawn)	i	i	i	-12	-0.35	i
Cc1ccsc1C(=O)N1CCCC(CO)(Cc2ccccc2F)C1 (stereo not drawn)	i	i	i	6	-0.64	i
COc1cccc(C(=O)NC(C)c2cccc3ccccc23)c1OC (stereo not drawn)	i	i	i	-8	-2.5	i
c1ccc(CN2CCN(c3nc4ccccc4c4ccccc34)CC2)cc1	i	i	i	-12	1.1	i
COc1cc(NC(=O)CCCN2C(=O)NC(C)(C)C2=O)cc(OC)c1	.	.	.	.	.	i
COc1ccc2sc(NC(=O)NC(=O)c3c(Cl)cccc3Cl)nc2c1	i	i	i	20*	1.5	i
Nc1nc(Nc2ccccc2)nc(NC2CCCCC2)c1[N+](=O)[O-]	i	i	i	-63	0.18	i
CC1=NN(Cc2ccccc2)C(=O)C1C(c1ccccc1)C(C#N)C#N (stereo not drawn)	i	i	i	6	-0.07	i
COc1ccc(CCNS(=O)(=O)c2ccc(-n3cnnn3)c(OC)c2)cc1OC	i	i	i	-10	-0.66	-31*
Cc1ccc(S(=O)(=O)N2CCC(=O)N(C(COCc3ccc(Cl)cc3Cl)Cc3ccccc3)CC2)cc1 (stereo not drawn)	i	i	i	6	1.2	-29*

Screening results (PubChem)
